MsrA inhibitor: inhibits bovine methionine sulfoxide reductase A; purified bovine MsrA, absorbance read-out; inhibition, % at 15.5 µM; actives 0.75% (n = 360,000); AID 651718; in the data active means inhibition above about 4.5%;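 further: 0% = vehicle wells with enzyme and 100% = reference inhibitor wells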
NadD block: NadD (S. aureus) enzyme inhibition. purified NadD enzyme, colorimetric absorbance read-out. inhibition, % at 20 µM. actives 0.78% (n = 360,000); in the data active means inhibition above about 26%
rCAG binder: r(CAG) repeat RNA binding. TO-PRO-1 dye displacement fluorescence. inhibition, % at 3 µM. actives 1.3% (n = 370,000). AID 651821;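 active means inhibition above the plate cutoff, the mean of all test compounds on that plate plus 3 SD, cut at about 35% in these data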;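 further: 0% = DMSO alone and 100% = 100 µM mitoxantrone as full dye displacement; higher means more dye released from RNA so lower well fluorescence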
MsrA act: activators of bovine methionine sulfoxide reductase A. purified bovine MsrA, absorbance read-out. activation, % at 10.6 µM. actives 0.3% (n = 360,000). AID 602163; in the data active means activation above about 7.5%;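 further: 0% = vehicle and 100% = reference activator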
NadD conf: confirmation of Staphylococcus aureus NadD inhibitors | inhibition, % at 20 µM | actives 13% (n = 2,000) | AID 624309 | purified S. aureus NadD, colorimetric enzyme assay | shares compounds with NadD block; in the data active means inhibition mostly above about 42%, no sharp cut-off; inactive means mostly below about 42%
rCAG bind conf: r(CAG) RNA repeat binding, confirmation; actives 70% (n = 4,300); shares compounds with rCAG binder; TO-PRO-1 dye displacement fluorescence; inhibition, % at 3 µM;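 active means inhibition above a per-plate cutoff, the mean inhibition of sample wells plus 3 SD, cut at about 35% in these data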;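 further: loss of TO-PRO-1 fluorescence as compound displaces dye from 1x1 AA loop RNA; 0% = DMSO only wells and 100% = 100 µM mitoxantrone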
DNA CAG counter: counter-screen for rCAG RNA binders: DNA CAG dye complex inhibitors; shares compounds with rCAG binder; d(CAG) DNA oligo TO-PRO-1 dye displacement, fluorescence; inhibition, % at 3 µM; actives 94% (n = 4,300); AID 652068;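 active means inhibition above its plate's cutoff, the mean test-well inhibition plus 3 SD, cut at about 4.8% in these data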;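 further: 0% = DNA dye mix with DMSO and 100% = 100 µM mitoxantrone; hits displace the dye from DNA and so lower well fluorescence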
dCAG dye DR: DNA CAG dye complex inhibition, dose response counter-screen | shares compounds with rCAG binder | DNA CAG/GTC duplex TO-PRO-1 dye displacement fluorescence | IC50, µM | actives 20% (n = 250) | AID 686960; in the data active means IC50 below about 10 µM
Numbers without * were called inactive; i = inactive; . = no result shown. In the library only some 2.7% were active in any assay of this set; here they are far more common.

SMILES	MsrA inhibitor	NadD block	rCAG binder	MsrA act	NadD conf	rCAG bind conf	DNA CAG counter	others
CC(=O)Nc1ccc(S(=O)(=O)Nc2nnc(Cc3ccc(Cl)cc3)s2)cc1	0	0	17	-9	.	.	.
CCn1c2ccccc2c2cc(NC(=O)COC(=O)c3cc(S(N)(=O)=O)c(Cl)cc3Cl)ccc21	1	41*	36*	-7	26	32	17*
Cc1ccc(-n2c(SCC(=O)Nc3cccc4ccccc34)nnc2-c2cnccn2)cc1	.	.	3	.	.	.	.
O=C(c1ccccc1)c1ccc2nc(-c3ccco3)c(-c3ccco3)nc2c1	-1	75*	42*	-3	19	70*	36*
O=C(Nc1cc(S(=O)(=O)Nc2ccc(Cl)cc2)ccc1O)c1ccc(S(=O)(=O)N2CCCCCC2)cc1	0	44*	47*	-7	34	73*	38*
Cc1ccc(-c2cc(C(=O)Nc3ccc(S(=O)(=O)Nc4ncccn4)cc3)c3ccccc3n2)cc1	2	33*	58*	-2	38	64*	20*
CCOC(=O)[C@]12CCCC=C1N(Cc1ccc3c(c1)OCO3)C(=O)[C@H](CC(=O)NCc1ccc(C)o1)C2	-1	3	6	-1	.	.	.
Cc1ccc(-c2cc(C(=O)Nc3ccc(S(=O)(=O)Nc4nccs4)cc3)c3ccccc3n2)c(C)c1	2	63*	68*	-2	53*	71*	30*	dCAG dye DR=i
O=C(/C=C/c1ccc2c(c1)OCO2)N1CCOCC1	3	7	3	-4	.	.	.
CCOC(=O)C1=CC[C@@H](c2ccccc2Cl)N(S(=O)(=O)c2ccc(C)cc2)[C@H]1C(=O)OCC	1	-10	4	0	.	.	.
Cc1ccc(S(=O)(=O)Nc2ccccc2C(=O)Nc2nc(-c3ccc(F)cc3)cs2)cc1	0	32*	89*	-4	48*	93*	81*
COc1ccc(CN(CCN2CCOCC2)C(=O)c2ccc(F)cc2F)cc1OC	.	.	1	.	.	.	.
O=C1N(CN2CCOCC2)c2ccccc2C12OCC(CCl)O2 (centres undefined)	-1	0	-1	-2	.	.	.
CC1CCC2(CC1)CCN(CCCOC(=O)NCc1ccc(Cl)cc1)C2=O (centres undefined)	.	.	0	.	.	.	.
Cc1sc2nc(CSC(C)C(=O)NC3(C#N)CCCCC3)[nH]c(=O)c2c1C (centres undefined)	-1	2	-2	-1	.	.	.
N#C/C(=C\c1cccnc1)c1ccc([N+](=O)[O-])cc1	4	-2	-1	5	.	.	.
Cc1ccc(-c2[nH]ncc2C(=O)c2ccc(Br)cc2)c(O)c1	0	-9	1	-5	.	.	.
Oc1c(CN2CCOCC2)cc(CN2CCOCC2)c(O)c1O	0	1	11	-5	.	.	.
Cc1cc(-c2n[nH]c(=S)n2/N=C/c2c[nH]c3ccccc23)n[nH]1	-1	-1	4	2	.	.	.
Cc1ccsc1/C=C/C1=Cc2c(sc(NC(=O)CSc3n[nH]c(N)n3)c2C#N)C(C)(C)C1	2	64*	55*	-4	42	53*	26*
COc1ccc(C(=O)/C=C/c2ccc(OCc3ccccc3)cc2)cc1CSCC(=O)O	4	26*	57*	-8	27	78*	36*
O=C1CN(C(=O)c2ccc(F)cc2)c2ccccc2N1	0	2	0	0	.	.	.
COc1cc2[nH]c(C(=O)N3CCC(Cc4ccccc4)CC3)cc2c(OC)c1OC	1	-5	-5	0	.	.	.
O=C(O)c1ccccc1NS(=O)(=O)c1ccc(NN=Cc2cccc(Cl)c2)c([N+](=O)[O-])c1	0	31*	59*	-4	11	90*	68*
C=CCc1ccccc1Oc1cc(OC)nc(N)n1	-1	-3	-3	0	.	.	.
SMILES	MsrA inhibitor	NadD block	rCAG binder	MsrA act	NadD conf	rCAG bind conf	DNA CAG counter	others
CN(CCc1ccccc1)C(=O)c1ccc(NC(=O)Cc2ccc(NC(=O)C3CCN(C(=O)C4CCC4)CC3)cc2)cc1	0	6	2	-1	.	.	.
COc1cccc([C@@H]2CC=C(C(=O)O)[C@H](c3ccc(Br)cc3)N2S(=O)(=O)c2ccc(C)cc2)c1	-1	7	23	-2	.	.	.
COc1cc(CN2C[C@@H](CO)O[C@@H](n3cnc4c(NC5CC5)ncnc43)C2)cc(OC)c1OC	0	2	-1	-8	.	.	.
O=C(CSc1nccn1-c1ncc(C(F)(F)F)cc1Cl)c1ccc(Br)cc1	.	2	.	-1	.	.	.
CCn1c2ccccc2c2cc(NC(=O)COC(=O)c3ccc(NC(=O)CC#N)cc3)ccc21	1	64*	47*	-4	40	35*	21*
Cc1ccccc1-c1cc(C(=O)Nc2sc(C(=O)OC(C)C)c(C)c2C#N)c2ccccc2n1	-1	74*	47*	-7	27	62*	28*
Cc1sc(NC(=O)c2sc3nc4c(C)cccc4cc3c2N)c(C#N)c1C	2	62*	68*	-1	7	60*	32*
CCn1c2ccccc2c2cc(NC(=O)CSc3nccc(=O)[nH]3)ccc21	2	41*	44*	-2	50*	40*	16*
Cc1cc2nc(-c3cccc(Br)c3)c(Cc3cccc(Cl)c3)n2c(C)c1Br	-1	35*	40*	-3	15	12	5.9*
CCOC(=O)c1c(-c2ccccc2)csc1NC(=O)/C(C#N)=C/c1ccc(O)c(OC)c1	3	44*	45*	-3	16	87*	60*
Cc1ccc(Cl)c2c1NC(=O)C2=O	-1	-2	-2	-1	.	.	.
Nc1ncnc2oc(-c3ccco3)c(-c3ccco3)c12	3	54*	68*	-17	27	27	16*
O=C(OCc1cn(Cc2ccccc2)nn1)N1CCCC1	.	.	1	.	.	.	.
O=C(Nc1ccc(S(=O)(=O)Nc2nccs2)cc1)c1cc(-c2ccccc2)nc2ccccc12	1	46*	74*	-4	50*	76*	38*
O=C(NNC(=O)c1cc2cc(Br)ccc2oc1=O)c1ccc(O)cc1O	2	29*	55*	-2	58*	21	5.3*
O=C(N/N=C\C=C\c1ccco1)c1cc(-c2ccc3ccccc3c2)n[nH]1	2	54*	44*	-6	69*	34	20*
CCOC(=O)C1=C(C)N(C[C@@H]2CC[C@@H](Cc3ccc(-c4ccccc4)cc3)O2)C(=O)NC1c1ccc(SCc2ccco2)c([N+](=O)[O-])c1 (some centres undefined)	-1	59*	49*	-2	26	36*	19*
O=C(Nc1ccc(S(=O)(=O)Nc2nccs2)cc1)c1ccc(N2C(=O)c3ccccc3C2=O)cc1	0	62*	45*	1	40	56*	24*

High-throughput results (PubChem BioAssay)
